Screening data from PubChem BioAssay.
Sampled rows, rich in hits. Any-hit rate of the full collection: about 3.3%.
Tau fibril ThT = inhibitors of human tau fibril formation, thioflavin T binding; P10636; recombinant tau K18 P301L, heparin-induced fibrillization, ThT fluorescence; Potency, µM (series often up to 57.4 µM), for the others: at the top dose activity, negative = inhibition, usual class: inhibitors; 270,000 compounds, 2.1% hits; AID 1460; also: nearly all actives have a fitted effect of over 55% in size
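ThT emission at 510 nm, taken 1 hr after adding 30 uM dye, quantifies aggregates formed when 20 uM heparin acts on human tau K18 P301L for 6 hr at 37 C.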
Tau fluor cs = counter-screen for tau fibril formation inhibitors; 280,000 compounds, 0.93% hits; tau K18 P301L Alexa594 fluorescence, heparin fibrillization; Potency, µM (top dose mostly 57.7 µM), inactives show at the top dose activity change, negative = decrease; also: nearly all actives have a fitted effect of over 55% in size
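Human tau K18 P301L (15 uM unlabeled, 0.24 uM Alexa 594-labeled) in 100 mM sodium acetate pH 7 with 20 uM heparin, 6 hr at 37 C. ThT 30 uM added, 1 hr ambient; Alexa 594 FP and total fluorescence read at 555/632 nm.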
NPSR antag = neuropeptide S receptor (human) antagonism, cAMP. Q6W5P4. CHO-NPSR cells, cAMP TR-FRET, antagonist mode. Potency, µM (highest dose often 38.3 µM), for the others: at the top dose activity change, negative = inhibition, hits mostly inhibitors. 220,000 compounds, 1% hits. AID 1461; also: nearly all actives have a fitted effect of over 50% in size
Target sequence (Q6W5P4 whole entry, looked up): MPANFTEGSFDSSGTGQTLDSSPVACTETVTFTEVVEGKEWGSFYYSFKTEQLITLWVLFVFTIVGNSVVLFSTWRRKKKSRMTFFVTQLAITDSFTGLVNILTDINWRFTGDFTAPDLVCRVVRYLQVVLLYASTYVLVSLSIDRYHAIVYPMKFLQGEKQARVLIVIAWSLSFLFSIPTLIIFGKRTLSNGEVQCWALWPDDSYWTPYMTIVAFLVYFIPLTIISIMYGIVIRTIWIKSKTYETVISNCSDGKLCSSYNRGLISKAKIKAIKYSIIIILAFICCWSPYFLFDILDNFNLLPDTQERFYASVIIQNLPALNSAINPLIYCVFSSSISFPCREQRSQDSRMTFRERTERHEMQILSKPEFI
Luc counter = Kinase-Glo luciferase inhibition (counter-screen); Potency, µM (doses to about 38.3 µM), for inactives: at the top dose activity change, negative = inhibition, hits mostly inhibitors; 200,000 compounds, 0.28% hits; Q27757; Kinase-Glo luciferase, ATP luminescence, 8 min; AID 1379; also: nearly all actives have a fitted effect of over 60% in size
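Recombinant Kinase-Glo luciferase, 10 uM ATP (linear range), luciferin; imidazole pH 7.2 / KCl / MgCl2 / Tween / BSA buffer; 8 min RT; luminescence.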
Tau fibril FP = inhibitors of human tau fibril formation | P10636 | K18 P301L tau heparin fibrillization, Alexa594 FP, 6 h | Potency, µM (top dose mostly 57.7 µM), without a hit: top-dose activity, negative = inhibition, usual class: inhibitors | 280,000 compounds, 0.39% hits | AID 1468; also: nearly all actives have a fitted effect of over 55% in size
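FP of Alexa 594-tau after heparin (20 uM) induction. Substrate: human K18 P301L, 15 uM unlabeled, 0.24 uM labeled. Buffer 100 mM sodium acetate pH 7. 6 hr, 37 C.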
Active calls of the source: *; ? = inconclusive; . = no result given; [ ] = remark or other dose. Calls follow the shape of the dose curve; as a rule, active = well fitted curve in the direction sought with a large enough effect; inconclusive = small, poorly fitted or top-dose-only effect, or another doubt; inactive = no such curve, though single readings can be large; an effect the other way counts as inactive or inconclusive. % is scaled to controls: 0 for no effect and ±100 for the full control effect; potency is read from the fitted curve at half-maximal effect.

SMILES | Tau fibril ThT | Tau fluor cs | NPSR antag | Luc counter | Tau fibril FP
CCc1ccc(CCN2CCCCC2)nc1 | . | . | . | -2%[7.66 µM] | .
COc1cccc2c1C13CC[N+]4(CC5CC5)CO[C@]1(CCC(=O)C3)C4C2 | -3% | -3% | . | . | -5%
N[C@H](CCP(=O)(O)O)C(=O)O | -4% | -2% | . | 3% | 5%
O=c1cc(-c2ccc(O)c(O)c2)oc2cc(O)cc(O)c12 | 13µM* | ? | -12% | 2% | 7%
CC(=O)C1=C(C)OC(N)=C(C(=O)OC(C)C)C12C(=O)Nc1ccccc12 (configuration not stated) | ? | -12% | -7%[46.1 µM] | 4% | -5%
Cn1c(=O)oc2cc(S(=O)(=O)N3CCCC(C(=O)NCc4ccccc4Cl)C3)ccc21 (configuration not stated) | 2% | 2% | . | . | ?
CCOc1ccc(Cc2c(O)[nH]c(=O)[nH]c2=O)cc1 | 28µM* | -14% | 3%[46.1 µM] | 0% | 25µM*
O=c1[nH]c(O)c(N=Nc2ccc3c(c2)OCCO3)c(=O)[nH]1 | 5.6µM* | -8% | -24% | ? | 11%
CC(C)Oc1ccc(Cc2c(O)[nH]c(=O)[nH]c2=O)cc1 | ? | -9% | -8%[46.1 µM] | 0% | ?
[O-]/[N+](=C/c1cccnc1)c1ccc(Br)cc1 | 28µM* | -20% | ? | 0% | ?
CCN1C[C@]2(C)CC[C@H](O)[C@@]34C5C[C@@H]6[C@@H](OC)C[C@@](O)(C5[C@H]6O)[C@@H](CC23)[C@@H]14 (some centres not stated) | -4% | -2% | . | 2% | -4%
COc1cc(/C=N/NP(=S)(c2ccccc2)c2ccccc2)ccc1O | ? | 14µM*[quencher] | ? | 1% | 11%
CCCCCc1nc2c(c(=O)c3ccccc3n2C)c(=O)n1C1CCCCCC1 | ? | -8% | 10µM* | -1% | 0%
COc1ccc(C(=O)Nc2ccc(-c3nc4ccccc4s3)c(Cl)c2)cc1Cl | 2% | -21% | . | . | ?
O=C(O)c1cc(N=Nc2ccc([As](=O)(O)O)cc2)ccc1O | . | . | . | 0%[7.66 µM] | .
O=C(Nc1ccc(Oc2ccccc2)cc1)c1ccc(F)c(S(=O)(=O)N2CCN(c3cccc(Cl)c3)CC2)c1 | 4% | 0% | . | . | ?
CC(=O)OC1C[C@@]2(C)C(c3ccoc3)C[C@H]3O[C@@]32[C@@]2(C)C(=O)C(O)=C3C(C)(C)C(=O)C=C[C@]3(C)C12 (some centres not stated) | 8.9µM* | -17% | . | 0% | ?
O=C(O)Cc1ccc([N+](=O)[O-])cc1[N+](=O)[O-] | . | . | . | -4%[7.66 µM] | .
O=C(OCC(=O)c1ccc([N+](=O)[O-])cc1)/C(=C/c1ccc(Cl)cc1)NC(=O)c1ccccc1 | 28µM* | -14% | -9% | 0% | ?
O=c1[nH]c(=S)[nH]c(O)c1N=Nc1ccc(S(=O)(=O)N2CCOCC2)cc1 | ? | -7% | 8% | . | -7%
COc1cc2c(cc1OC)-c1c(OC)c(OC)c(OC)c3ccnc(c13)C2=O | 10µM* | -26% | -5% | 0% | -2%
ClC1=C(Cl)C(Cl)=C(Cl)C1=C/C=C/c1ccccc1 | 11µM* | 14µM*[quencher] | 55%[7.67 µM] | . | ?
C=C1CC[C@H](O)C/C1=C/C=C1\CCC[C@]2(C)[C@@H]([C@H](C)CCCC(C)C)CC[C@@H]12 | 22µM* | -22% | . | 1%[39.9 µM] | ?
CC(C)(C)c1ccc(O)c(C[N+](C)(C)C)c1 | . | . | . | -5%[7.66 µM] | .
CCN1C(=O)C(=Cc2cc(C)n(C3CC3)c2C)C(=O)N(CC)C1=S | ? | -5% | -54% | -3% | -4%
Cc1ccc2oc(-c3ccc(Cl)cc3)c(O)c(=O)c2c1 | ? | -20% | . | . | -6%
